# Platelet DG rel = platelet dense granule release activity; hit rate 0.22% among 300,000; AID 1663; inhibition, %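 (compounds screened at 7.5 µM in platelet-rich plasma)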; human platelet-rich plasma, SFLLRN dense granule ATP release, luminescence;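 active = mean replicate score, as percent of positive control, at or above 50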
# TROY signal inh = inhibitors of TROY-dependent NF-kB signaling | Q293 LMP1-TROYcd NF-kB luciferase reporter, 4 h | inhibition, % at 10 µM | hit rate 0.98% among 360,000 | AID 1347056;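 active = compounds whose plate-normalised and pattern-corrected inhibition of the luciferase reporter signal at the single screening dose is 50% or more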
# HSP90 refold inh = inhibitors of HSP90 luciferase refolding in rabbit reticulocyte lysate | AID 1789 | luciferase refolding luminescence, 3 h | inhibition, % at 5.6 µM | hit rate 0.91% among 290,000;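 active = inhibition above the screen-wide mean plus 3 SD, computed separately per campaign, cut at about 16% in these data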;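 note: 0% = DMSO wells and 100% = 60 µM geldanamycin wells; inhibitors lower the luminescence because luciferase stays unfolded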
# TWEAK-Fn14 inh = inhibitors of TWEAK-Fn14 interaction signaling | TWEAK-stimulated Fn14 reporter cells, luciferase luminescence, 8 h | inhibition, % at 10 µM | hit rate 2% among 360,000 | AID 1159606; in the data active = inhibition above about 50%
# C8 TRAIL sens = sensitizes caspase-8 expressing cells to TRAIL; inhibition (viability loss, TRAIL sensitization), % at 10 µM; hit rate 1% among 360,000; NB7+C8 cells + TRAIL, ATPlite viability luminescence;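 active = compounds causing at least 50% loss of cell viability in the single-dose screen, relative to plate controls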
# PPC-1+TRAIL kill = kills PPC-1 cancer cells in the presence of TRAIL. PPC-1 cells + TRAIL, ATPLite viability luminescence. cell killing (% activity), % at 4 µM or 5 µM. hit rate 0.41% among 220,000. AID 1443;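 active = cell killing above 50% in the first pass at 4 µM, then a duplicate retest at 5 µM averaging 50% or more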;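 note: plate controls were cells with TRAIL plus DMSO for no effect and medium-only wells lacking cells for full effect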
# * = called active by the depositor; . = no result shown. A selection: hits, their analogues and other compounds. The true share with any hit is near 3.5%.
SMILES,Platelet DG rel,TROY signal inh,HSP90 refold inh,TWEAK-Fn14 inh,C8 TRAIL sens,PPC-1+TRAIL kill
Cc1ccc(C(c2c(NC(=O)c3ccco3)sc(C)c2C)N2CCOCC2)cc1 (stereo not given),.,37.8,.,69.9*,12.1,.
O=C(c1cc(C2CC2)nc2ccccc12)N1N=C(C(F)F)CC1(O)C(F)F (stereo not given),0.8,-3.8,-2.0,80.9*,-10.1,-2.2
CN1C(=O)C(=O)/C(=C(/O)c2ccc(Br)cc2)C1c1ccc(F)cc1 (stereo not given),5.5,12.6,7.0,-9.0,9.1,.
CCN1CCN(Cc2ccc(NC(=O)c3cc(NC(=O)c4cncc(-c5cccs5)c4)cc(OC)c3)cc2C(F)(F)F)CC1,1.7,8.0,2.3,-63.6,84.7*,.
Cn1c(SCc2ccc(F)cc2Cl)nc2ccccc2c1=O,.,19.4,.,33.5,11.6,.
COc1cc2nc(Nc3ccc(C)c(Cl)c3)nc(N)c2cc1OC,2.2,32.7,-0.5,101.8*,38.0,.
Nc1ccc2ncccc2c1,-13.1,0.1,-0.9,-1.3,-8.6,14.5
Cc1ccc(-c2nnc(NCc3nc4ccccc4[nH]3)c3ccccc23)cc1S(=O)(=O)N1CCOCC1,25.3,4.9,-1.9,65.9*,12.9,20.3
O=C(Nc1ccc(-c2nc3ccccc3o2)cc1)c1ccc(N2C(=O)C3C4C=CC(C4)C3C2=O)cc1 (stereo not given),-4.3,57.0*,1.3,21.2,40.1,30.4
CC1(C)CC(=O)C2=C(C1)Nc1ccccc1NC2c1ccc([N+](=O)[O-])cc1 (stereo not given),-0.8,-12.3,.,-15.2,11.8,.
CCCCC(CC)CN1C(=O)/C(=C/c2ccncc2)SC1=S (stereo not given),3.2,-6.0,-1.2,14.7,86.5*,3.1
COc1cccc(Nc2ncnc3ccccc23)c1,7.1,-33.5,1.2,5.8,22.1,27.2
O=C(Nc1ccccc1O)C(c1ccccc1)c1ccccc1,-2.4,25.1,-6.4,64.5*,15.1,.
CN(C)c1ccc(C=C2C=CC=C2)cc1,.,9.1,.,61.6*,-9.1,.
CC(=O)c1cccc(NC(=O)Nc2ccccc2)c1,8.6,-37.5,2.5,-5.9,4.1,.
C[C@@H](NC(=O)c1ncn2c1C(=O)NC[C@@H]2C)c1ccccc1,.,10.4,.,-6.1,0.5,.
COc1cc(CN2CCC(Cc3ccccc3)CC2)c([N+](=O)[O-])cc1OC,-3.5,8.0,5.8,79.9*,-7.8,.
O=C(COc1ccc(Cl)cc1)Nc1cccc(-c2ccc(N3CCOCC3)nn2)c1,12.6,15.7,.,29.5,58.7*,.
CC(C)c1cn(CC[C@@H]2CC[C@H](NS(=O)(=O)c3ccc(F)cc3)[C@@H](CO)O2)nn1,.,.,.,.,-3.3,.
CC1(c2ccc(OC(F)F)cc2)NC(=O)N(CC(=O)N2c3ccccc3NC(=O)C2(C)C)C1=O (stereo not given),.,-4.5,.,12.0,8.8,.
COc1cccc(NC(=O)c2ccccc2)c1,.,-57.9,.,-20.7,13.2,.
CC(Nc1nc(-c2ccc(F)cc2)cs1)c1nc2cc(Cl)c(Cl)cc2n1CCOCCO (stereo not given),3.7,17.5,.,51.4*,15.2,.
COc1ccc(CN(C)C[C@@H]2OCCCC[C@H](C)Oc3ccc(NC(=O)Nc4ccc(F)cc4)cc3C(=O)N([C@H](C)CO)C[C@H]2C)cc1,.,-6.2,.,0.0,10.7,.
O=C(CN(C(=O)c1ccccc1)C(=O)c1ccccc1)OCc1ccccc1,.,-0.2,.,13.6,8.3,.
CC(C)(C)c1ccccc1NC(=S)NC1CCCCC1,-0.2,3.5,-0.2,-7.4,-9.5,-11.2
SMILES,Platelet DG rel,TROY signal inh,HSP90 refold inh,TWEAK-Fn14 inh,C8 TRAIL sens,PPC-1+TRAIL kill
CCCCC1Cc2[nH]c(=S)[nH]c(=O)c2C(c2cccc3ccccc23)O1 (stereo not given),.,-8.4,.,1.5,12.0,.
CN(/C=C/c1c([N+](=O)[O-])c(=O)n(C)c(=O)n1C)c1ccccc1,-7.8,7.0,-0.4,-12.1,26.5,-9.2
O=C(NCCSc1c[nH]c2ccccc12)c1ccco1,7.0,-33.5,-2.5,-3.7,4.1,14.1
CC(C)N(C(=O)[C@H]1C[C@H](CC(=O)NCC23CC4CC(CC(C4)C2)C3)C(=O)N2CCc3c([nH]c4ccc(Cl)cc34)[C@]12C)C(C)C,.,39.5,.,54.4*,26.4,.
Cc1ccc(S(=O)(=O)C[C@@H]2OC3CCCCC3N2S(=O)(=O)c2ccc(C)cc2)cc1 (stereo not given in full),.,.,.,.,-0.8,.
CCOC(=O)C1C(=O)CC(C)(O)C(C(=O)OCC)C1c1ccc(N(CC)CC)cc1 (stereo not given),0.3,2.3,-2.1,-1.3,-3.3,13.2
Cc1ccc(C=C2C=C(c3ccccc3)OC2=O)cc1,.,-42.5,.,-20.4,-15.3,.

# Screening data: PubChem, several laboratories
